HIV RNase H inh-1: blocks HIV-1 RNase H cleavage of RNA/DNA duplex | P04585 | AID 565 | hit rate 1.9% among 65,000 | inhibition, % at 10 µM | RT-RNase H RNA/DNA duplex cleavage, fluorescence; in the data active = inhibition above about 50%
HIV RNase H inh-2: confirmation of HIV-1 reverse transcriptase RNase H inhibitors; Recombinant RT RNase H, fluorescent RNA/DNA duplex cleavage; hit rate 39% among 1,000; shares compounds with HIV RNase H inh-1; AID 651; inhibition, % at 10 µM; in the data active = inhibition above about 48%; inconclusive = no clear call, values can overlap the other calls
The depositor's hits bear a star. Many of the other results were omitted from the sample, so hits are more common in it than they were.

How did COC(=O)c1c(NC(=O)c2nc3ncccn3n2)sc(C(=O)N(C)C)c1C do in these assays?
HIV RNase H inh-1: -59

How did O=C(/N=C1\NC(=O)C(F)(C(F)(F)F)S1)NC1CCCCC1 (stereo not drawn) do in these assays?
HIV RNase H inh-1: 87*; HIV RNase H inh-2: 30

Results for CCCCOC(=O)CSc1nc(N)c(C#N)c(-c2ccc(OC)cc2)c1C#N ?
HIV RNase H inh-1: 1

What do the screens show for `CC1CCN(C(=O)CSc2nnc(-c3cc4ccccc4cc3O)n2Cc2ccco2)CC1`?
HIV RNase H inh-1: 17

Results for COc1ccccc1OCC(=O)NCc1ccco1 ?
HIV RNase H inh-1: -13

Results for Cc1ccc(S(=O)(=O)N2CCN(C(=O)CSc3nc4ccccc4o3)C2)cc1 ?
HIV RNase H inh-1: -21

Results for CC1(C)CC(=O)C2=C(C1)OC(N)=C(C#N)C2C#Cc1ccccc1 (stereo not drawn) ?
HIV RNase H inh-1: 60*; HIV RNase H inh-2: 5

Results for Cc1nn(-c2ccccc2)c(=S)n1-c1ccccc1 ?
HIV RNase H inh-1: 3

How did CCCCOc1ccc(NC(=O)c2cnc(C)cn2)cc1 do in these assays?
HIV RNase H inh-1: 2

Results for C=CCSc1nnc2n(-c3ccccc3OC)c(=O)c3c4c(sc3n12)CCC4 ?
HIV RNase H inh-1: -24

What do the screens show for `Cc1ccc(C(N)=S)c(C)c1`?
HIV RNase H inh-1: -8

What do the screens show for `O=C(CNS(=O)(=O)c1ccc(Br)s1)N1CCC(N2CCCCC2)CC1`?
HIV RNase H inh-1: -19

Results for c1ccc(OCc2nn3c(C4CCCCC4)nnc3s2)cc1 ?
HIV RNase H inh-1: 64*; HIV RNase H inh-2: 29

Results for Cc1cccc(OCC(=O)Nc2cccc(-c3nnc(-c4ccccc4)o3)c2)c1C ?
HIV RNase H inh-1: 71*; HIV RNase H inh-2: 66*

How did O=C(CN1CCN(C(=O)c2c(F)cccc2F)CC1)Nc1ccccc1F do in these assays?
HIV RNase H inh-1: -2

What do the screens show for `Cc1cc(=O)[nH]c(SCC(=O)C23CC4CC(CC(C4)C2)C3)c1C#N`?
HIV RNase H inh-1: 61*; HIV RNase H inh-2: 12

Results for COc1ccc(-n2nnnc2SCC(=O)c2cccc(OC)c2)cc1 ?
HIV RNase H inh-1: -11

Results for CCOc1ccc2ccccc2c1C(=O)Nc1cc(=O)n(C)c(=O)n1C ?
HIV RNase H inh-1: 1

How did Cc1cc(C)nc(/N=c2/ssnc2Cl)c1 do in these assays?
HIV RNase H inh-1: 84*; HIV RNase H inh-2: 15

What do the screens show for `Nn1c(-c2ccccn2)nnc1-c1ccccn1`?
HIV RNase H inh-1: -8

How did CNC(=O)c1cc2cc(Cl)cc(OC)c2oc1=O do in these assays?
HIV RNase H inh-1: -9

Results for Nc1c(C(=O)NCCN2CCOCC2)c2nc3ccccc3nc2n1-c1cccc(F)c1 ?
HIV RNase H inh-1: -14

What do the screens show for `Cn1c(SCC(=O)Nc2ccc3c(c2)OCCO3)nnc1-c1ccccn1`?
HIV RNase H inh-1: -3

Results for COc1ccc(NC(=O)c2cc3n(n2)C(C(F)(F)F)CC(c2ccco2)N3)cc1 (stereo not drawn) ?
HIV RNase H inh-1: 6

What do the screens show for `CC(OC(=O)c1cccs1)C(=O)NCC1CCCO1` (stereo not drawn)?
HIV RNase H inh-1: -9

Results for CN(C)CCNc1oc(COc2ccc(Cl)cc2)nc1C#N ?
HIV RNase H inh-1: -10

How did COc1ccc(OC)c(S(=O)(=O)N2c3cc(F)ccc3CCC2C)c1 (stereo not drawn) do in these assays?
HIV RNase H inh-1: -52

What do the screens show for `O=C(CSc1nc2ccccc2o1)Nc1ccccc1`?
HIV RNase H inh-1: -46

What do the screens show for `Cc1ccc(-n2c(=O)[nH]c3c(C(N)=O)nc(CC(C)C)nc32)cc1`?
HIV RNase H inh-1: 1

What do the screens show for `COc1cc(NS(=O)(=O)c2ccc(NC(=O)CSC3=NCCS3)cc2)nc(OC)n1`?
HIV RNase H inh-1: 54*; HIV RNase H inh-2: 45

Results for O=C(C1CCN(S(=O)(=O)c2cccc3cccnc23)CC1)N1CCn2c1nc1ccccc12 ?
HIV RNase H inh-1: -13

What do the screens show for `COc1ccc(C)c2sc(N3CCCC3)nc12`?
HIV RNase H inh-1: -17

How did NC(=O)c1c(N)sc2c1CCCC2 do in these assays?
HIV RNase H inh-1: 35

Results for COC(=O)c1cnn2c(C(F)(F)F)cc(-c3ccc(F)cc3)nc12 ?
HIV RNase H inh-1: -4

How did Cc1nnc2sc(-c3ccc(NC(=O)c4cccnc4)cc3)nn12 do in these assays?
HIV RNase H inh-1: 3

Results for O=C(CN1C(=O)CSc2ccccc21)Nc1ccccc1C(=O)N1CCOCC1 ?
HIV RNase H inh-1: 2

What do the screens show for `COc1cccc(C2CC(=O)N3CN(c4cccc(Cl)c4C)CSC3=C2C#N)c1OC` (stereo not drawn)?
HIV RNase H inh-1: 25

How did O=C(c1ccc(F)cc1)C1CCN(C(=O)N2CCOCC2)CC1 do in these assays?
HIV RNase H inh-1: 7

What do the screens show for `CC(=O)c1c(C)oc2ccc(NS(=O)(=O)c3ccc(O)c(C(=O)O)c3)cc12`?
HIV RNase H inh-1: 19

How did COc1cc(C2C3C(=O)N(Cc4ccccc4)C(=O)C3ON2c2ccccc2)cc(OC)c1O (stereo not drawn) do in these assays?
HIV RNase H inh-1: 11

Results for COC(=O)/C=c1/s/c(=C(\C#N)C(=O)NCc2ccco2)n(-c2ccccc2)c1=O ?
HIV RNase H inh-1: 24

How did O=C(NCc1ccccc1)c1ccc(COCC(F)(F)F)o1 do in these assays?
HIV RNase H inh-1: 2

Results for CCN(CC)c1ccc(C(=S)N2CCN(c3ccccc3)CC2)cc1 ?
HIV RNase H inh-1: 73*; HIV RNase H inh-2: 26

Results for COc1cc(Cl)c(C)cc1NC(=O)COC(=O)c1cnc(C)cn1 ?
HIV RNase H inh-1: -14

How did COCCCN=C(c1ccco1)n1c(=S)nc(-c2ccco2)n(CCCOC)c1=S do in these assays?
HIV RNase H inh-1: 63*; HIV RNase H inh-2: 3

What do the screens show for `CCOC(=O)c1cnn(-c2nc(SC)nc3sc4c(c23)CCC4)c1N`?
HIV RNase H inh-1: 55*

What do the screens show for `COc1ccc(N2CCN(CC(=O)Nc3ccc(-n4cnnn4)cc3)CC2)cc1`?
HIV RNase H inh-1: -3

How did N#CC12CCCCC1CC1CCCCC1(C#N)N2Cc1cccnc1 (stereo not drawn) do in these assays?
HIV RNase H inh-1: 0

What do the screens show for `Cc1sc2nc(SCC(=O)N3CCOCC3)[nH]c(=O)c2c1C`?
HIV RNase H inh-1: -4

What do the screens show for `Cc1cccc(C)c1-n1nnnc1S(=O)(=O)Cc1ccccc1Cl`?
HIV RNase H inh-1: -57

Results for Cc1cc(C)cc(NC(=O)C2CCCN(c3nc(C)cc(C)n3)C2)c1 (stereo not drawn) ?
HIV RNase H inh-1: 70*; HIV RNase H inh-2: 44

How did Cc1nn(-c2ccccc2)c(C)c1NC(=O)c1cccs1 do in these assays?
HIV RNase H inh-1: -5

How did O=c1c2[nH]c3ccccc3c2ncn1CCN1CCOCC1 do in these assays?
HIV RNase H inh-1: 1

Results for COc1ccccc1CNC(=O)N[C@@H](Cc1ccccc1)C(=O)O ?
HIV RNase H inh-1: -11

Results for Cc1ccc(-n2c(N)c(C(=O)N3CCCCC3)sc2=S)cc1 ?
HIV RNase H inh-1: 95*; HIV RNase H inh-2: 75*

How did O=C(NCCc1ccccc1)C1CCN(S(=O)(=O)c2ccc(-c3nn[nH]n3)cc2)CC1 do in these assays?
HIV RNase H inh-1: 0

What do the screens show for `CCOc1ccc2nc(NCCCNS(=O)(=O)c3ccccc3)c(C#N)cc2c1`?
HIV RNase H inh-1: -24

What do the screens show for `Cc1ccc(NS(=O)(=O)c2ccc(NC(=O)c3ccc(Br)o3)cc2)c(C)c1`?
HIV RNase H inh-1: -2
